Laboratory results taken from PMC4336329 (PLoS ONE, 2015).
Among all 310,000 compounds or so, about 14,000 (4.5%) showed an effect of 50% or more. Effects have a minus sign here. For the sample, strong results were picked, then their nearest neighbours and some compounds at random.

The molecules below were run against human ether-à-go-go-related gene (hERG) potassium channel (human, UniProt Q12809) (assay: primary screen, population patch clamp on CHO cells stably expressing hERG; higher = less effect of the substance).
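Note: peak tail current of the secondary pulse compared with the same well before compound.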

Chain of human ether-à-go-go-related gene (hERG) potassium channel (Q12809 whole entry, looked up): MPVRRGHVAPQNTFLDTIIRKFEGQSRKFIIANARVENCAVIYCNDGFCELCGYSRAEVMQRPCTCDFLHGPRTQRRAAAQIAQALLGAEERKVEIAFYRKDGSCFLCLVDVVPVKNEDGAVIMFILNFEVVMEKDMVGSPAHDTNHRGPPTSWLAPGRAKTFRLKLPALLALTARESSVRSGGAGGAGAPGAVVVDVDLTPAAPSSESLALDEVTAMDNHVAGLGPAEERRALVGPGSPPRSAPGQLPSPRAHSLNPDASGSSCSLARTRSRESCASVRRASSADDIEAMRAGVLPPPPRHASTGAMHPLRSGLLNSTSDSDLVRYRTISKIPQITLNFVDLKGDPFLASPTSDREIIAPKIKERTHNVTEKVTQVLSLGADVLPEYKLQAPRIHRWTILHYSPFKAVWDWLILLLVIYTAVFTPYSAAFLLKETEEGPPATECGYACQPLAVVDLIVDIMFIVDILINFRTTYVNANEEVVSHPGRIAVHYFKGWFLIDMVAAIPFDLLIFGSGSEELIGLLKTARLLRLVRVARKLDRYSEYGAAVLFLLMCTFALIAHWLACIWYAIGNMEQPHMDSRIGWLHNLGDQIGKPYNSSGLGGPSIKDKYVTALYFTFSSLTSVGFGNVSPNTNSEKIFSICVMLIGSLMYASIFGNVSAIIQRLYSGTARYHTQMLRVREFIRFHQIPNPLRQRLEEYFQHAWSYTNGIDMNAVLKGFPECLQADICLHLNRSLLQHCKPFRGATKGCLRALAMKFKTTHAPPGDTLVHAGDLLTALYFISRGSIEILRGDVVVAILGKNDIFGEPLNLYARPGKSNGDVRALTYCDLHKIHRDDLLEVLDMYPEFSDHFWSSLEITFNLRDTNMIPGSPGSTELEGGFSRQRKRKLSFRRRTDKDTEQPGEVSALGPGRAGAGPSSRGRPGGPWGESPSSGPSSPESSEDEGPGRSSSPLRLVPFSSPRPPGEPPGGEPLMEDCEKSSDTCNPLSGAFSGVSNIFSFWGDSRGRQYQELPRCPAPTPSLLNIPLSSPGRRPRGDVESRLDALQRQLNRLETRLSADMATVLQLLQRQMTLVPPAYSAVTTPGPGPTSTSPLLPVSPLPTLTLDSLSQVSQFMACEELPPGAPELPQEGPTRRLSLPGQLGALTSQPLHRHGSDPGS

| Structure (SMILES) | hERG current change (%, negative = inhibition) at 10uM [%] |
| --- | --- |
| CN(C)C/C=C(/c1ccc(Br)cc1)c1cccnc1.Cl | -71.5 |
| CS(=O)(=O)N(CC(=O)N1CCN(c2ccccc2)CC1)c1cccc(Br)c1 | -19.2 |
| Cc1cc(C)c(S(=O)(=O)N2CCN(c3ccc([N+](=O)[O-])c(-n4nc(C)cc4C)c3)CC2)c(C)c1 | -7.91 |
| Cc1ccc(C(=O)C2CCN(S(=O)(=O)c3c(C)noc3C)CC2)cc1 | -67.3 |
| COc1ccc(-c2cc(-c3ccc(Br)cc3)nc3ncnn23)cc1OC | -34.4 |
| COc1cc2c(cc1OC)CN(Cc1ccc(OC)c(C)c1OC)CC2 | -43.6 |
| CCOC(=O)c1c(C)[nH]c(C(=O)COC(=O)CNS(=O)(=O)c2ccc(C)cc2)c1C | 11.8 |
| Cc1cc2nc(/N=C(\N)NC(=O)N3c4ccccc4Sc4ccccc43)nc(C)c2cc1C | -38.9 |
| S=C1CCC(c2ccc(Cl)cc2)=NN1c1ccccc1 | 4.79 |
| O=[N+]([O-])c1ccc(-c2nc(NCC3CCCO3)c3ccccc3n2)cc1 (stereo not shown) | 12.3 |
| Cc1cc(C)n2nc(SCC(=O)NC3CCCCC3)nc2n1 | 1.68 |
| COc1cccc(-c2nn(-c3ccc(C)cc3)cc2C(=O)N2CCc3cc(OC)c(OC)cc3C2)c1 | -31.7 |
| CCOC(=O)C1(Cc2ccccc2)CCCN(C2CCCC2)C1 (stereo not shown) | -2.87 |
| O=C(CN1C(=O)NC2(CCCCCC2)C1=O)c1ccc(OC(F)F)cc1OC(F)F | -35 |
| O=C(Nc1ccc2c(c1)OCO2)C1CCN(C(=O)c2ccc(Cl)cc2)CC1 | -73.5 |
| COc1ccc(CC(=O)Nc2cccc(-c3nnc(-c4cccc(C)c4)o3)c2)cc1OC | 11.3 |
| Cc1cccc(C(=O)Oc2ccc(/C=N/NC(=O)c3ccncc3)cc2)c1 | 3.1 |
| CCOC(=O)N1CCN(C(=S)NC(=O)c2cc(Br)ccc2Cl)CC1 | 3.59 |
| Cc1ccccc1NC(=O)N1CCC(C(=O)c2ccc(F)cc2)CC1 | -16.3 |
| O=C(COC(=O)c1ncc(Cl)c(Cl)c1Cl)NC(=O)c1ccccc1 | 14.9 |
| O=C(CSc1nc2c(c(=O)n1-c1ccccc1)SCC2)N1CCOCC1 | 5.25 |
| O=[N+]([O-])c1ccccc1/C=C/C=N/Nc1nc(N2CCCCC2)nc(N2CCCCC2)n1 | -12.2 |

| Structure (SMILES) | hERG current change (%, negative = inhibition) at 10uM [%] |
| --- | --- |
| Cc1ccc(C)c(NC(=O)CCNS(=O)(=O)c2ccc3[nH]c(=O)oc3c2)c1 | 11.4 |
| COc1ccc(C(=O)C(C)N(C(=O)c2ccc(Cl)cc2Cl)N2C(=O)C3C4C=CC(C4)C3C2=O)cc1 (stereo not shown) | 0.401 |
| Cc1ccc2sc(N(CCCN(C)C)C(=O)c3nc4ccccc4s3)nc2c1C.Cl | 3.59 |
| Cc1ccccc1-c1cc(C(=O)N2CCCC2)c2ccccc2n1 | -47.9 |
| CCOc1ccc(C(=O)Nc2ccc(CN3CCOCC3)cc2)cc1Cl | -56 |
| COc1ccc(S(=O)(=O)N2CCCN(Cc3cccc(F)c3)CC2)cc1 | -44.6 |
| CCO[C@@H]1OC(C(=O)Nc2ccccc2)=C[C@H](C)[C@H]1CCCO | 1.08 |
| Brc1ccc(-c2cnc3n2CCCC3)cc1 | -34.2 |
| Cc1cc(C)nc(/N=C(\N)N2CCCCCC2)n1 | -3.86 |
| CC(=O)NCCC(=O)N(C)CC1CCN(CCc2cccc(C(F)(F)F)c2)CC1 | 2.52 |
| C=CCNC(=O)C1CC2Cn3c(nc4cc(Cl)c(Cl)cc43)C2N1C (stereo not shown) | -35.4 |
| O=C(Nc1ccccc1-c1ccccc1)c1ccccc1 | 13.2 |
| Cc1ccc(CCC(=O)Nc2ccc(Cl)cc2)o1 | 12.8 |
| CSc1ccccc1N1CCN(C(=O)Nc2ccc3c(c2)NC(=O)CO3)CC1 | -56.3 |
| Cc1ccc(Nc2ccc3nonc3c2[N+](=O)[O-])cc1 | 2.88 |
| Cc1ccc(CNC(=O)CN2CCCC(C)C2)cc1 (stereo not shown) | -29.7 |
| Cc1ccnc(NS(=O)(=O)c2ccc(NC(=O)Cc3ccc(Cl)cc3)cc2)n1 | 14.3 |
| COc1ccccc1CNCC(O)(c1ccc(F)cc1)c1ccc(F)cc1 | -68 |
| COc1ccc(C(CC(=O)N2CCCC2)c2ccc(F)cc2)cc1 (stereo not shown) | -71.5 |
| CC(C)(C)NCc1cc(Br)ccc1OC1CCCC1.Cl | -53.8 |
| Cc1ccc2c(c1)C1CN(C)CCC1N2C(=O)c1ccc(Br)o1 (stereo not shown) | -38 |
| CNC(=S)NCC(O)c1ccc([N+](=O)[O-])cc1 (stereo not shown) | 5.5 |

| Structure (SMILES) | hERG current change (%, negative = inhibition) at 10uM [%] |
| --- | --- |
| O=C(CC(=O)N1CCN(c2ccccn2)CC1)Nc1ccc2nc3n(c(=O)c2c1)CCCCC3 | -17.9 |
| CCN1C(=O)/C(=C2/Sc3ccc(OC)cc3N2C)SC1=Nc1cccc(O)c1 | 15.6 |
| COc1ccccc1CNC(=O)c1cccs1 | 3.82 |
| CCOC(=O)N1CCN(C(=O)c2cnc3n(c2=O)CCS3)CC1 | 7.34 |
| COc1ccc(OCC(=O)Nc2ccc3c(c2)nc(CCN2CCOCC2)n3C)cc1 | -41 |
| Cc1ccc(S(=O)(=O)C2(C(=O)N3CCN(c4cc(C)ccc4C)CC3)CC2)cc1 | -15.2 |
| C[C@@H](CN1C2=NC[C@H](C)N2C[C@H]1Cc1ccc(O)cc1)NC(=O)CCC1CCCCC1 | -11.9 |
| Cc1ccc(S(=O)(=O)N(C)C)cc1NC(=O)COC(=O)/C=C/c1ccc2c(c1)OCO2 | -9.63 |
| CC1(C)Cc2c(c(N3CCCC3)nc3sc4c(N5CCNCC5)ncnc4c23)CO1 | -35.2 |
| N#Cc1cnn2c(-c3cccc([N+](=O)[O-])c3)ccnc12 | -52.7 |
| COC(=O)c1c(C)[nH]c(C(=O)OC(C)C(=O)N(C)C2CCCCC2)c1C (stereo not shown) | -2.13 |
| CCN(CC)/C(=N\S(=O)(=O)c1ccc(F)cc1)c1ccccc1 | 8.34 |
| CC1(C)CC(NC(=O)C(F)(F)F)CC(C)(C)N1OC(=O)c1ccco1 | 1.13 |
| Nc1c(Cl)ncnc1N/N=C/c1ccc2ccccc2n1 | -11.7 |
| Cc1cccn2c(=O)c3cc(C(=O)N4CCN(Cc5ccccc5)CC4)sc3nc12 | -79.7 |
| CC(C)N1CCN(Cc2ccc(Oc3ncccn3)cc2)CC1CCO (stereo not shown) | 10.9 |
| COc1ccc2cc(CN(Cc3ccco3)Cc3nnnn3C3CCCCC3)c(=O)[nH]c2c1 | -19.4 |
| CC(C)n1cc(CN2CCC(n3nccc3NC(=O)C3CCCC3)CC2)cn1 | -1.92 |
| CN(C)S(=O)(=O)c1cccc(COC(=O)CCNC(=O)c2ccc([N+](=O)[O-])cc2)c1 | -55.2 |
| COc1ccc(N2CCCC2)c(NC(=O)c2ccc([N+](=O)[O-])o2)c1 | 14 |
| CCCN1CCN(CCCNC(=O)C2CCCN(c3nc4ccc(OCC)cc4s3)C2)CC1 (stereo not shown) | -56.7 |
| Cc1ccc2c(CC(=O)OCc3nc(N)nc(Nc4ccccc4C)n3)coc2c1 | 5.79 |

| Structure (SMILES) | hERG current change (%, negative = inhibition) at 10uM [%] |
| --- | --- |
| COc1ccc(NS(=O)(=O)c2cccc(C(=O)NCC3(N4CCCCC4)CCCCC3)c2)cc1 | -55.4 |
| O=C(c1ccc(CS(=O)Cc2ccccc2Cl)o1)N1CCN(c2ccccn2)CC1 (stereo not shown) | -5.66 |
| COc1ccc(C2=NN(CN3C(=O)C(=O)c4ccccc43)C(c3ccc(OC)cc3)C2)cc1 (stereo not shown) | 9.84 |
| COc1cccc(N2CCN(S(=O)(=O)c3cc4c(cc3Cl)NC(=O)CO4)CC2)c1 | 12 |
| CCn1c(C)nc2cc(C(=O)NNC(=S)Nc3ccc(F)cc3)ccc21 | 15.9 |
| O=C1c2oc3ccc(Cl)cc3c(=O)c2C(c2cccc(Br)c2)N1CCO (stereo not shown) | -13.1 |
| Cc1ccc(NC(=O)/C(=C\c2ccc([N+](=O)[O-])cc2)NC(=O)c2ccccc2)cc1 | -38.6 |
| NS(=O)(=O)c1ccc(F)c(C(=O)O)c1 | 8.68 |
| Cc1ccc(OCCNCc2ccccc2)c(C)c1.O=C(O)C(=O)O | -6.1 |
| Cc1csc(CNC(=O)c2ccc(OC3CCN(CCc4ccccc4)CC3)cc2)n1 | -55.3 |
| COc1ccc2c(c1)NC(c1ccc(N(C)C)cc1)c1cccn1-2 (stereo not shown) | 12.5 |
| CC1CCCC(NC(=O)COC(=O)c2ccc(N(C)C)cc2)C1C (stereo not shown) | -1.77 |
| Cc1ccc(C(C)C)c(OCc2nn(CC(=O)c3ccc(OC(F)F)cc3)c3[n+]2CCCCC3)c1.[Br-] | -72.5 |
| COc1cnc(-c2ccccn2)nc1Oc1ccc(Cl)cc1 | -0.157 |
| Cc1ccc(CCN2CC(C(=O)NCCCN3CCN(C)CC3)CC2=O)cc1 (stereo not shown) | -8.81 |
| COc1ccc(C(=O)N2CCN(C3CCCCC3)CC2)cc1OC.O=C(O)C(=O)O | -73.6 |
| COc1ccc(N2CCN(S(=O)(=O)c3c(C)noc3/C=C/N(C)C)CC2)cc1 | -0.914 |
| COC(=O)c1[nH]c2ccccc2c1NC(=O)CN1CCN(c2cccc(Cl)c2)CC1 | 6.84 |
| NC(=O)N/N=C/c1ccccc1OCC(=O)NCc1ccccc1 | -3.76 |
| CCN(CC)S(=O)(=O)c1ccc(NC2CCN(Cc3ccccc3)CC2)nc1 | -57.9 |
| O=C(N/N=C/c1cn(-c2ccccc2)nc1-c1ccc2c(c1)OCCO2)c1ccncc1 | 15.2 |
| Cc1c(NC2=CC(=O)CCC2)c(=O)n(-c2ccccc2)n1C | 8.37 |
